Where “and” joins values, the source holds several entries; their conditions need not be identical. Equal entries are not always repeated. The whole screen tested about 5,500 compounds, of which about 2,000 (36%) were called active. Not shown: some 18% with an inconclusive outcome. Some of the results follow. Values without a mark were called inactive. Rule as the data show it: active = normalized growth mostly below about 0.91 (no sharp cut-off); inconclusive = no clear call, values can overlap the other calls; inactive = mostly above about 0.92.
Test: chemical genetic growth profiling, strain panel (AID 1159580);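 also: tested at 20 µM; growth read once vehicle control cultures reached saturation at 30 °C; 1 = growth at the plate median or of vehicle wells; lower values mean less growth of the strain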
Conditions: growth OD

Q: Which normalized growth (S. cerevisiae deletion strains, locus YKL009W, strain mrt4, hits give low values) does the source give for `NC(N)=NC(=O)c1nc(Cl)c(N)nc1N` here?
A: 1.03

Q: What about the normalized growth (S. cerevisiae deletion strains, locus YKL068W, hits give low values) of the same compound?
A: 1

Q: What about the normalized growth (S. cerevisiae deletion strains, locus YKL085W, strain MDH1 (second series), hits give low values) of the same compound?
A: 1.01

Q: What about the normalized growth (S. cerevisiae deletion strains, locus YKL085W, strain MDH1, hits give low values) of the same compound?
A: 1.01

Q: What about the normalized growth (S. cerevisiae deletion strains, locus YKL160W, strain elf1, hits give low values) of the same compound?
A: 1.02

Q: What about the normalized growth (S. cerevisiae deletion strains, locus YKL190W, strain CNB1, hits give low values) of the same compound?
A: 0.994

Q: What about the normalized growth (S. cerevisiae deletion strains, locus YKR001C, strain vps1, hits give low values) of the same compound?
A: 1.02

Q: And the normalized growth (S. cerevisiae deletion strains, locus YKR026C, strain gcn3, hits give low values)?
A: 1.03

Q: What about the normalized growth (S. cerevisiae deletion strains, locus YKR091W, strain srl3, hits give low values) of the same compound?
A: 1.03

Q: What about the normalized growth (S. cerevisiae deletion strains, locus YLL001W, strain dnm1, hits give low values) of the same compound?
A: 1.02

Q: And the normalized growth (S. cerevisiae deletion strains, locus YLL026W, hits give low values)?
A: 1.02

Q: What about the normalized growth (S. cerevisiae deletion strains, locus YLL041C, strain sdh2, hits give low values) of the same compound?
A: 1

Q: And the normalized growth (S. cerevisiae deletion strains, locus YLR027C, strain aat2, hits give low values)?
A: 1.02

Q: And the normalized growth (S. cerevisiae deletion strains, locus YLR039C, strain RIC1, hits give low values)?
A: 1.31

Q: What about the normalized growth (S. cerevisiae deletion strains, locus YLR058C, strain SHM2, hits give low values) of the same compound?
A: 1.01

Q: What about the normalized growth (S. cerevisiae deletion strains, locus YLR102C, strain apc9, hits give low values) of the same compound?
A: 1

Q: What about the normalized growth (S. cerevisiae deletion strains, locus YLR113W, strain HOG1, hits give low values) of the same compound?
A: 1.03

Q: What about the normalized growth (S. cerevisiae deletion strains, locus YLR221C, strain rsa3, hits give low values) of the same compound?
A: 1.03

Q: What about the normalized growth (S. cerevisiae deletion strains, locus YLR258W, strain gsy2, hits give low values) of the same compound?
A: 1.02

Q: What about the normalized growth (S. cerevisiae deletion strains, locus YLR262C, strain YPT6 (second series), hits give low values) of the same compound?
A: 1.02

Q: And the normalized growth (S. cerevisiae deletion strains, locus YLR262C, strain YPT6, hits give low values)?
A: 1.41 [resistant] (active)

Q: And the normalized growth (S. cerevisiae deletion strains, locus YLR268W, strain sec22, hits give low values)?
A: 1.05

Q: What about the normalized growth (S. cerevisiae deletion strains, locus YLR320W, strain mms22, hits give low values) of the same compound?
A: 1.01

Q: What about the normalized growth (S. cerevisiae deletion strains, locus YLR330W, strain CHS5, hits give low values) of the same compound?
A: 1.01

Q: And the normalized growth (S. cerevisiae deletion strains, locus YLR342W, strain FKS1 (second series), hits give low values)?
A: 0.893

Q: What about the normalized growth (S. cerevisiae deletion strains, locus YLR342W, strain FKS1, hits give low values) of the same compound?
A: 1.03

Q: What about the normalized growth (S. cerevisiae deletion strains, locus YLR357W, strain rsc2, hits give low values) of the same compound?
A: 1.02

Q: And the normalized growth (S. cerevisiae deletion strains, locus YLR370C, strain arc18, hits give low values)?
A: 1.01

Q: What about the normalized growth (S. cerevisiae deletion strains, locus YLR371W, strain rom2, hits give low values) of the same compound?
A: 1.03

Q: And the normalized growth (S. cerevisiae deletion strains, locus YLR384C, strain iki3, hits give low values)?
A: 1.03

Q: And the normalized growth (S. cerevisiae deletion strains, locus YLR418C, strain cdc73, hits give low values)?
A: 0.94

Q: And the normalized growth (S. cerevisiae deletion strains, locus YML016C, strain PPZ1, hits give low values)?
A: 1.01

Q: And the normalized growth (S. cerevisiae deletion strains, locus YML032C, strain rad52, hits give low values)?
A: 1.01

Q: And the normalized growth (S. cerevisiae deletion strains, locus YML120C, strain ndi1, hits give low values)?
A: 1.01

Q: What about the normalized growth (S. cerevisiae deletion strains, locus YML124C, strain tub3, hits give low values) of the same compound?
A: 1.02

Q: And the normalized growth (S. cerevisiae deletion strains, locus YMR058W, strain fet3, hits give low values)?
A: 1.01

Q: What about the normalized growth (S. cerevisiae deletion strains, locus YMR078C, strain ctf18, hits give low values) of the same compound?
A: 1.02

Q: And the normalized growth (S. cerevisiae deletion strains, locus YMR125W, strain sto1, hits give low values)?
A: 1.02

Q: What about the normalized growth (S. cerevisiae deletion strains, locus YMR129W, hits give low values) of the same compound?
A: 1

Q: What about the normalized growth (S. cerevisiae deletion strains, locus YMR205C, strain PFK2, hits give low values) of the same compound?
A: 1.02

Q: And the normalized growth (S. cerevisiae deletion strains, locus YMR223W, strain ubp8, hits give low values)?
A: 1.01

Q: And the normalized growth (S. cerevisiae deletion strains, locus YMR231W, strain pep5, hits give low values)?
A: 1.02

Q: What about the normalized growth (S. cerevisiae deletion strains, locus YMR307W, strain GAS1, hits give low values) of the same compound?
A: 1.02 and 0.992

Q: And the normalized growth (S. cerevisiae deletion strains, locus YNL067W, strain RPL9B, hits give low values)?
A: 1

Q: What about the normalized growth (S. cerevisiae deletion strains, locus YNL071W, strain lat1, hits give low values) of the same compound?
A: 1.01

Q: What about the normalized growth (S. cerevisiae deletion strains, locus YNL128W, strain TEP1, hits give low values) of the same compound?
A: 0.981

Q: And the normalized growth (S. cerevisiae deletion strains, locus YNL153C, strain GIM3, hits give low values)?
A: 1

Q: What about the normalized growth (S. cerevisiae deletion strains, locus YNL175C, strain NOP13, hits give low values) of the same compound?
A: 0.994

Q: What about the normalized growth (S. cerevisiae deletion strains, locus YNL183C, strain NPR1, hits give low values) of the same compound?
A: 0.948

Q: What about the normalized growth (S. cerevisiae deletion strains, locus YNL197C, strain WHI3, hits give low values) of the same compound?
A: 0.992

Q: What about the normalized growth (S. cerevisiae deletion strains, locus YNL209W, strain ssb2, hits give low values) of the same compound?
A: 1

Q: What about the normalized growth (S. cerevisiae deletion strains, locus YNL224C, strain SQS1, hits give low values) of the same compound?
A: 1

Q: What about the normalized growth (S. cerevisiae deletion strains, locus YNL233W, strain BNI4, hits give low values) of the same compound?
A: 1

Q: And the normalized growth (S. cerevisiae deletion strains, locus YNL248C, strain rpa49, hits give low values)?
A: 1.03

Q: What about the normalized growth (S. cerevisiae deletion strains, locus YNL250W, strain rad50, hits give low values) of the same compound?
A: 1.02

Q: And the normalized growth (S. cerevisiae deletion strains, locus YNL271C, strain bni1, hits give low values)?
A: 1.03

Q: What about the normalized growth (S. cerevisiae deletion strains, locus YNL298W, strain CLA4, hits give low values) of the same compound?
A: 1.02

Q: What about the normalized growth (S. cerevisiae deletion strains, locus YNL307C, strain MCK1, hits give low values) of the same compound?
A: 1.01

Q: And the normalized growth (S. cerevisiae deletion strains, locus YNL322C, strain KRE1 (second series), hits give low values)?
A: 1.02

Q: What about the normalized growth (S. cerevisiae deletion strains, locus YNL322C, strain KRE1, hits give low values) of the same compound?
A: 1.01

Q: What about the normalized growth (S. cerevisiae deletion strains, locus YNR049C, strain mso1, hits give low values) of the same compound?
A: 1.02

Q: And the normalized growth (S. cerevisiae deletion strains, locus YNR052C, strain pop2, hits give low values)?
A: 1.01

Q: And the normalized growth (S. cerevisiae deletion strains, locus YOL006C, strain TOP1, hits give low values)?
A: 0.949

Q: And the normalized growth (S. cerevisiae deletion strains, locus YOL012C, strain htz1)?
A: 1.27

Q: What about the normalized growth (S. cerevisiae deletion strains, locus YOL147C, strain pex11, hits give low values) of the same compound?
A: 1.02

Q: And the normalized growth (S. cerevisiae deletion strains, locus YOR001W, strain rrp6, hits give low values)?
A: 1.03

Q: What about the normalized growth (S. cerevisiae deletion strains, locus YOR061W, strain CKA2, hits give low values) of the same compound?
A: 1.01

Q: And the normalized growth (S. cerevisiae deletion strains, locus YOR069W, strain VPS5, hits give low values)?
A: 1

Q: And the normalized growth (S. cerevisiae deletion strains, locus YOR070C, strain gyp1, hits give low values)?
A: 1.01

Q: What about the normalized growth (S. cerevisiae deletion strains, locus YOR080W, strain dia2, hits give low values) of the same compound?
A: 1.04

Q: What about the normalized growth (S. cerevisiae deletion strains, locus YOR083W, strain WHI5 (second series), hits give low values) of the same compound?
A: 1.01

Q: What about the normalized growth (S. cerevisiae deletion strains, locus YOR083W, strain WHI5, hits give low values) of the same compound?
A: 1.04

Q: And the normalized growth (S. cerevisiae deletion strains, locus YOR106W, strain vam3, hits give low values)?
A: 0.997

Q: And the normalized growth (S. cerevisiae deletion strains, locus YOR136W, strain idh2, hits give low values)?
A: 1.04

Q: What about the normalized growth (S. cerevisiae deletion strains, locus YOR144C, strain elg1, hits give low values) of the same compound?
A: 1.01

Q: What about the normalized growth (S. cerevisiae deletion strains, locus YOR184W, strain ser1, hits give low values) of the same compound?
A: 1.05

Q: What about the normalized growth (S. cerevisiae deletion strains, locus YOR231W, strain MKK1, hits give low values) of the same compound?
A: 0.998

Q: And the normalized growth (S. cerevisiae deletion strains, locus YOR265W, strain rbl2, hits give low values)?
A: 1.02

Q: What about the normalized growth (S. cerevisiae deletion strains, locus YOR270C, strain vph1, hits give low values) of the same compound?
A: 1.03

Q: And the normalized growth (S. cerevisiae deletion strains, locus YOR290C, strain snf2, hits give low values)?
A: 0.985

Q: What about the normalized growth (S. cerevisiae deletion strains, locus YOR316C, strain cot1, hits give low values) of the same compound?
A: 1.01

Q: What about the normalized growth (S. cerevisiae deletion strains, locus YPL051W, strain arl3, hits give low values) of the same compound?
A: 1.03

Q: What about the normalized growth (S. cerevisiae deletion strains, locus YPL078C, strain atp4, hits give low values) of the same compound?
A: 1.04

Q: What about the normalized growth (S. cerevisiae deletion strains, locus YPL106C, strain sse1, hits give low values) of the same compound?
A: 1

Q: What about the normalized growth (S. cerevisiae deletion strains, locus YPL240C, strain hsp82, hits give low values) of the same compound?
A: 1.02

Q: What about the normalized growth (S. cerevisiae deletion strains, locus YPL241C, strain CIN2, hits give low values) of the same compound?
A: 0.998 and 0.996

Q: And the normalized growth (S. cerevisiae deletion strains, locus YPL256C, strain CLN2, hits give low values)?
A: 1.01

Q: And the normalized growth (S. cerevisiae deletion strains, locus YPR119W, strain clb2, hits give low values)?
A: 1.01

Q: And the normalized growth (S. cerevisiae deletion strains, locus YPR141C, strain kar3, hits give low values)?
A: 1.01

Q: What about the normalized growth (S. cerevisiae deletion strains, locus YPR163C, strain tif3, hits give low values) of the same compound?
A: 1.02

Q: What about the normalized growth (S. cerevisiae deletion strains, locus YPR167C, strain met16, hits give low values) of the same compound?
A: 1.02

Q: And the normalized growth (S. cerevisiae deletion strains, strain wtn01, hits give low values)?
A: 1.01

Q: And the normalized growth (S. cerevisiae strains, strain wild type, hits give low values)?
A: 1

— PubChem BioAssay AID1159580 (chemical genetic matrix, 2015)
